# According to PubChem BioAssay (NCI):
# About 83,000 compounds went through this panel and 20% of them were active in at least one assay; those are over-represented in the sample as a whole.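 Assay: single dose, 48 h. Readout: percent growth (0 = no net growth; negative = cell death). Active: <10.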 Unmarked numbers belong to inactive results. Calls of active or inactive are those of the source.
# Assays:
# Assay in all cases: NCI-60 one-dose screen, 48 h (100 = growth as untreated, 0 = no growth, -100 = all killed)
# [1] = test system: SK-MEL-2 melanoma; conditions: 10 µM unless noted
# [2] = test system: EKVX NSCLC; conditions: 10 µM unless noted
# [3] = test system: SN12C renal; conditions: 10 µM unless noted
# [4] = test system: UO-31 renal; conditions: 10 µM unless noted
# [5] = test system: TK-10 renal; conditions: 10 µM unless noted
# [6] = test system: ACHN renal; conditions: 10 µM unless noted
# [7] = test system: CAKI-1 renal; conditions: 10 µM unless noted
# [8] = test system: A498 renal; conditions: 10 µM
# [9] = test system: HL-60(TB) leukemia; conditions: 10 µM unless noted
# [10] = test system: CCRF-CEM leukemia; conditions: 10 µM unless noted
# [11] = test system: MOLT-4 leukemia; conditions: 10 µM unless noted
# [12] = test system: SR leukemia; conditions: 10 µM unless noted
# [13] = test system: OVCAR-8 ovarian; conditions: 10 µM unless noted
# [14] = test system: OVCAR-5 ovarian; conditions: 10 µM unless noted
# [15] = test system: SK-OV-3 ovarian; conditions: 10 µM unless noted
# [16] = test system: IGROV1 ovarian; conditions: 10 µM unless noted
# [17] = test system: OVCAR-3 ovarian; conditions: 10 µM unless noted
# [18] = test system: HS 578T breast; conditions: 10 µM unless noted
# [19] = test system: RPMI-8226 leukemia; conditions: 10 µM unless noted
# [20] = test system: OVCAR-4 ovarian; conditions: 10 µM unless noted
Compound,growth [1] [%],growth [2] [%],growth [3] [%],growth [4] [%],growth [5],growth [6] [%],growth [7] [%],growth [8],growth [9] [%],growth [10],growth [11],growth [12],growth [13] [%],growth [14],growth [15] [%],growth [16] [%],growth [17] [%],growth [18] [%],growth [19] [%],growth [20] [%]
CCOC(=S)S[C@H]1C[C@@H]2[C@H](CC[C@]3(C)C(=O)CC[C@@H]23)[C@@]2(C)CCC(=O)C=C12,116,102,93.9,97.3,100%,109,99.6,110%,101,107%,110%,106%,100,102%,108,112,115,–,–,–
COc1ccc(/C(C)=C(\c2ccc(OCCN3CCOCC3)cc2)c2ccc(OC(=O)Cc3ccccc3)cc2)cc1,96.1,97.7,107,97,108%,101,97.5,108%,118,98.3%,104%,112%,–,104%,97.6,113,101,110,–,–
CC[CH2][Sn]([Cl])([Cl])[CH2]CC,52.4,104,74.5,76.6,56.8%,76.3,64.1,47.4%,54.9,10%,58.6%,–,89.7,94.9%,107,84.6,105,–,19,95.2
CC1(C)N=C(N)N=C(N)N1c1ccc(OCCCNC(=O)Nc2ccc(S(=O)(=O)F)cc2)c(Cl)c1,53.3,53,23.8,83.6,33.3%,26.4,92.1,85.3%,31.8,24.2%,33.4%,–,31.5,48%,58.5,17.9,27.4,83.6,24.6,54.3
NC(=Nc1ccccc1)N[N+](=O)[O-],127,94,102,92,103%,114,97.6,110%,38.7,52.1%,89.2%,–,119,91.4%,98.4,121,110,97.5,104,–
O=C(N/N=C\c1ccc(N(CCCl)CCCl)cc1Cl)c1cccnc1,27.2,103,79.2,88,6.39% (active),98.5,69.3,-93.6% (active),–,74.8%,87.5%,99.5%,96,-3.04% (active),95.3,37,57.6,119,82.4,53.7
CC[S][Hg][Cl],105,106,105,87.9,115%,101,89.7,115%,–,93.4%,109%,98.1%,102,116%,110,112,109,106,114,–
CCN1C(=O)C(=C/C=C/c2ccccc2)C(=O)N(CC)C1=O,99.9,112,75.8,70.1,94.3%,70.3,87.8,94.3%,–,-14.1% (active),6.92% (active),-6.58% (active),54,107%,103,84.5,42.6,91.2,61,111
CCOC(=O)N1CC1,105,84,95.8,80.7,112%,94.8,95.1,111%,–,–,–,-20.9% (active),101,97.1%,111,93.5,111,112,91.2,93.1
